Results on 40 sequences are retold here after the supplement of paper PMC6555819.

This assay deals with VDR:RXRa (NR concentration 270 nM, RXRa partner concentration 90 nM). Briefly: PBM binding z-score (relative to random genomic background probes); higher = stronger binding; sequences stand for … in GC…GCGATTGACAGCGTAGAATGAAGG
Here is the method:
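Protein-binding microarray (Agilent 4x180K custom design, double-stranded 60-nt probes: 5' GC cap, 34-nt variable region, 24-nt constant primer region; full probe sequence given). Purified or IVT nuclear receptor:RXRα heterodimers (3:1 NR:RXRα, mostly 270:90 nM) or homodimers were incubated for 1 h in PBS with 2% milk and no ligand, then detected with Alexa488 antibodies. Fluorescence from o1-orientation probes (~5 replicates averaged) was converted to z-scores against 500 random hg19 background probes. Variable regions are seed direct-repeat (DR0–DR5) sites, all their single-nucleotide variants and half-site ablations.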
In the case of ATATGTAGGTTCAGGGTCATTCAGGTTGGTTCGC, the PBM binding z-score came out at 6.03.
Then ACCGAAAGGTCGACGAGGTGAGTATACACCGTTT, with 5.14; and TGAATGAGGTTAAAAGATCAGGGAACGTTGCAAA, with 1.45; and ATCGAACGGTCGAAGGTGAGTATACCCACCCGAA, with -0.202.
With ATATGTAGGTTAGCTGGGGTCATTAAGACTAGGC, the PBM binding z-score came out at 5.83.
For TCATATACGTAAAGGTGAAAGTCGAACGATATGA, the PBM binding z-score worked out at 1.05.
AGAGTGAGGTTATACGTAGATCAGGGAAGAAAGT gave a PBM binding z-score of 1.6.
In turn, TCGAGTAGGTTACCAATCGGGCATTCAGCTTTCT displayed a PBM binding z-score of -0.344.
GCTCGGAGGACAAGGTCAGAGCGTTGTCCGTAGA gave a PBM binding z-score of 1.67.
As for ACTATTACTTGACTTAGGGCAACCGATACGACGC, the PBM binding z-score was determined as 0.428.
Then TCGAGTAGGTTACCAATGGGGCATTCAGCTTTCT, with 0.0745; and GGAACGCGGGCAAGTTGATAGCAGAGTTTGATGG, with -0.834.
On to GGAACGAGGGCAAAGTTGACAGCATCTGTCGACG, for which the PBM binding z-score was 1.6.
AGAATGAGGTTATTCAGATCAGGGAATTGCGGTC gave a PBM binding z-score of 2.7.
Then TCATATAGGTAAAAGGTAAAAGTCGGTGTGGTAA, with 1.33.
Then CCTGATAGGTCAATGGTCAGCTAAAGCAGCTCGC, with 1.99; and CGAACTAGGTCAAAACAGGACAGTGAAGGATGAT, with 1.99; and GATACAGGGTCAGCTAGAGGCCTGAGTATGGAAA, with 2.2.
Then GCTGCTAGGTAAACTGATGGTCAGCTAAAGCTCG, with -0.576; and CCTAGTTGGTCAAGGTTACACACGCTATAGGTAC, with 1.5; and CCTAGCAGGCCAGGGTGACTCAAGCATTTCGCTT, with -0.639.
As for CCTTACGGGTCACGAGATTATAGCACGACGAGCG, the PBM binding z-score amounted to 3.55.
As for CCAACTGGGGCAAAGGTTACCATACTCAGTACGA, the figure is 1.7; as for CAAACTAGGTCAAAGTTCAAAGTCGAGCCAACCA, 6.12.
As for TCAGACAGGTTAAGGTAACTCAGGTACGCAGTCG, the figure is 1.53.
In the case of CGTCCAAGGTCAGCAGGTCTGTGAAAGCGACGTG, the PBM binding z-score was found to be 4.69.
As for CTCGAAAGGTCGGCTGAGGTGAGTATACGGATAA, the figure is 2.95; as for CGTCCAAGGTCAGAGCGGTCAGTGAATGCCGAGT, 5.45; as for ATCGAAAGGTCGAGGTGAGTATCGAGAAAGGGAA, 2.57.
For the sequence AGAATGAGGTTACCAATGATCAGGGAAACGCTTG, the PBM binding z-score is 1.18.
With GCGACTCGGGCAAAGCAGGTTACCATAAGGTTGG, the PBM binding z-score was -0.491.
CAAACTGGGTCAAGGTCAAAGTCGGTTTGTGCCA had a PBM binding z-score of 5.18.
Then CGAACCAGGTCATTGACAGGACAGTGAATAGTAA, with 2.85; and CCGACTGGGGCAAAGGTGACCATACTCAGTACGA, with 0.389.
Then GCTGCTAGGTCAGGTCGGTCAGCTAACGGGTACG, with 1.09; and CGAACGAAGGCATGAGTTGATAGCAAATGCCGAT, with -0.373; and AATACAGGGTCATCGTAGGCCCGAGTACGCACAG, with 4.95.
Consider ATCTCTAGGTAAAGATCAGTGAAAGATCGATAGA, for which the PBM binding z-score is -0.0816.
As for TCTTGTTGATCAATAGAGGTTAAGAAAGTGCGCT, the PBM binding z-score came out at 1.69.
Then CGTCAAAGTTCAAGGGAACGTAACAGAAAGCAGC, with 3.12.
